CBX7 AlphaScr: inhibitors of human CBX7 binding to H3K27me3 peptide | O95931 | AlphaScreen His6-CBX7 / biotin-H3K27me3 peptide binding; active compounds read low | normalised signal (fraction of DMSO) (concentration not given with the values) | 1.1% of 66,000 active | AID 1224903; in the data active = normalised signal below about 0.5
Target sequence (O95931 whole entry, looked up): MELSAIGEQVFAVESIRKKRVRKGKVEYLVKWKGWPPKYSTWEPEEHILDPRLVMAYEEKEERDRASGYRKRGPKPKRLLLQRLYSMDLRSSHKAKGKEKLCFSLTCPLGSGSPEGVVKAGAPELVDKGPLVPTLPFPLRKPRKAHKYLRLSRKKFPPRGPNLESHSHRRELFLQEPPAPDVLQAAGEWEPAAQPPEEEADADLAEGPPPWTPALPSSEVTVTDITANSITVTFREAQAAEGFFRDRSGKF
* = called active by the depositor; ! = not confirmed by another sample. Only a selection was taken, and hits are over-represented in it overall.

For Cc1ccccc1Nc1c(-c2cccc(Br)c2)nc2ccccn12 the results were CBX7 AlphaScr 1.1.
For CCOC(=O)c1sc2nc(C)n(CC(=O)Nc3ccc(C)cc3C)c(=O)c2c1C the results were CBX7 AlphaScr 0.99.
For O=C(CCCCn1c(=O)[nH]c2ccccc2c1=O)NCCc1ccccc1Cl the results were CBX7 AlphaScr 1.1.
`CC(C)(C)n1cnc2cc(NCc3ccc(Br)cc3)ccc21` gave CBX7 AlphaScr 0.78.
For CN1CCN(CCCNC(=O)c2cc3c(s2)-c2ccccc2OC3)CC1 the results were CBX7 AlphaScr 1.
`COc1ccc(NC(=O)CCc2c(C)nc3cc(-c4ccc(Cl)cc4)nn3c2C)cc1` gave CBX7 AlphaScr 1.1.
`CCC(=O)N1CCc2cc(S(=O)(=O)N3CCN(CC)CC3)ccc21` gave CBX7 AlphaScr 1.1.
`COc1ccccc1Nc1cc(C)nc2c(C)cccc12` gave CBX7 AlphaScr 1.1.
CCCCn1cnc2cc(NCc3ccccc3OCC)ccc21 was read as CBX7 AlphaScr 0.19*.
`O=C(CSc1nnc(-c2cccnc2)o1)c1c[nH]c2ccccc12` gave CBX7 AlphaScr 1.1.
For c1ccc(Cn2c(-c3cccs3)nc3ccccc32)cc1 the results were CBX7 AlphaScr 1.1.
COc1ccc(NC(=O)[C@H](CCSC)N2Cc3ccccc3C2=O)cc1OC was read as CBX7 AlphaScr 0.77.
Screening CCCCCn1c(=O)[nH]c2cc(C(=O)NCc3ccccn3)ccc2c1=O returned CBX7 AlphaScr 0.11*.
Screening CCOc1ccc(Nc2nc(-c3ccc(Cl)c(Cl)c3)cs2)cc1 returned CBX7 AlphaScr 0.82.
For CCCC(=O)Nc1sc2c(c1C(=O)Nc1ccccc1)CCC2 the results were CBX7 AlphaScr 0.97.
`CCOc1ccc(N2C(=O)CC(NCCc3ccccn3)C2=O)cc1` (stereo unspecified) gave CBX7 AlphaScr 0.86.
For CCCCN(CCCC)S(=O)(=O)c1ccc(C(=O)Nc2nnc(-c3ccccc3Cl)o2)cc1 the results were CBX7 AlphaScr 1.
Screening COc1cccc(-c2nc(SCC(=O)NC3CCCC3)c(-c3ccc(C)cc3)[nH]2)c1 returned CBX7 AlphaScr 0.92.
Cc1ccc(CNC(=O)C(CC(C)C)NS(=O)(=O)c2ccc3nc(C)sc3c2)cc1 (stereo unspecified) was read as CBX7 AlphaScr 0.95.
CC1CCCCN1S(=O)(=O)c1ccc(C(=O)Nc2nc(-c3ccccn3)cs2)cc1 (stereo unspecified) was read as CBX7 AlphaScr 0.19*.
For CC1CCCC(C)N1CCCNC(=O)c1cc2sccc2n1Cc1ccc(Cl)cc1 (stereo unspecified) the results were CBX7 AlphaScr 0.94.
Cc1nn(CC(=O)NCCc2c(C)[nH]c3ccc(OCc4ccccc4)cc23)c(C)c1Cl was read as CBX7 AlphaScr 0.48*.
`O=C(Nc1nc(-c2ccccn2)cs1)c1ccc(S(=O)(=O)N2CCCc3ccccc32)cc1` gave CBX7 AlphaScr 0.89.
Screening Cc1nnc(NC(=O)C2CCCN(C(=O)c3cnn(-c4ccccc4)c3-n3cccc3)C2)nc1C (stereo unspecified) returned CBX7 AlphaScr 0.9.
`Cc1c(C(=O)NCCC2=CCCCC2)oc2ccc(S(=O)(=O)N3CCCC3)cc12` gave CBX7 AlphaScr 0.99.
`CCCCN(C)S(=O)(=O)c1ccc(C(=O)Nc2nnc(COC)o2)cc1` gave CBX7 AlphaScr 0.089*.
`CCOc1ccc(NC(=O)c2cc3sccc3n2Cc2ccc(C)cc2)cc1` gave CBX7 AlphaScr 0.91.
Screening COc1ccc(CC(=O)NCCc2cc3ccc(OC)cc3[nH]c2=O)cc1 returned CBX7 AlphaScr 1.
Screening CCOC(=O)c1cnc2ccc(OCC)cc2c1Nc1ccc(F)c(Cl)c1 returned CBX7 AlphaScr 0.4*.
Screening CC(C)CCNC(=O)c1ccc2c(c1)N(Cc1ccc(Cl)cc1)C(=O)c1ccccc1S2(=O)=O returned CBX7 AlphaScr 1.
For CCCn1cnc2cc(NCc3ccc(C)cc3)ccc21 the results were CBX7 AlphaScr 0.46*.
`Cc1c(C(=O)Nc2ccc(Oc3ccccc3)cc2)sc2ncn(Cc3cccc(F)c3)c(=O)c12` gave CBX7 AlphaScr 1.1.
Screening COc1ccc(Nc2ncc(C(=O)N3CCC(C)CC3)c3ccccc23)cc1 returned CBX7 AlphaScr 0.84.
